Values joined by “and” are separate entries in the source; they are usually repeats but may differ in a detail not shown here. Equal entries are not always repeated. Among all 5,500 compounds or so, about 2,000 (36%) were called active. About 18% were inconclusive and are not listed. No stated cut-off is given here; in the data, active means normalized growth mostly below about 0.91 (no sharp cut-off); inconclusive means no clear call, values can overlap the other calls; inactive means mostly above about 0.92. The list shows a part of the results.
Assay: chemical genetic growth profiling, strain panel (AID 1159580);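 further: tested at 20 µM; growth read once vehicle control cultures reached saturation at 30 °C; 1 = growth at the plate median or of vehicle wells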
Conditions: S. cerevisiae deletion strains, growth OD

Measured: normalized growth

COC(=O)C1=CCCN(C)C1
inactive: locus YAL013W, strain DEP1, stronger effect = lower value 1 and 1.01 | locus YAL021C, strain ccr4, stronger effect = lower value 1.03 | locus YAL026C, strain drs2, stronger effect = lower value 1.02 | locus YAL030W, strain snc1, stronger effect = lower value 1 | locus YAL040C, strain CLN3, stronger effect = lower value 0.997 | locus YBL061C, strain skt5, stronger effect = lower value 1.02 | locus YBR009C, strain hhf1, stronger effect = lower value 0.986 | locus YBR021W, strain FUR4, stronger effect = lower value 1 | locus YBR023C, strain chs3, stronger effect = lower value 1.02 | locus YBR171W, strain sec66, stronger effect = lower value 1.02 | locus YBR229C, strain ROT2, stronger effect = lower value 0.954 | locus YBR231C, strain swc5, stronger effect = lower value 0.999 | locus YBR279W, strain paf1, stronger effect = lower value 1.02 | locus YCL011C, strain gbp2, stronger effect = lower value 1.01 | locus YCL016C, strain dcc1, stronger effect = lower value 1.02 | locus YCL029C, strain bik1, stronger effect = lower value 0.983 | locus YCL069W, strain vba3, stronger effect = lower value 0.988 | locus YCR088W, strain abp1, stronger effect = lower value 1.01 | locus YDL005C, strain med2, stronger effect = lower value 0.998 | locus YDL035C, strain GPR1, stronger effect = lower value 0.993 | locus YDL040C, strain nat1, stronger effect = lower value 0.993 | locus YDL074C, strain BRE1, stronger effect = lower value 0.99 | locus YDL101C, strain DUN1, stronger effect = lower value 0.976 | locus YDL134C, strain PPH21, stronger effect = lower value 0.969 | locus YDL185W, strain tfp1, stronger effect = lower value 0.992 | locus YDL192W, strain arf1, stronger effect = lower value 0.983 | locus YDR001C, strain nth1, stronger effect = lower value 1 | locus YDR069C, strain doa4, stronger effect = lower value 0.993 | locus YDR101C, strain arx1, stronger effect = lower value 0.989 | locus YDR137W, strain rgp1, stronger effect = lower value 1.02 | locus YDR150W, strain NUM1, stronger effect = lower value 0.973 and 1.01 | locus YDR159W, strain sac3, stronger effect = lower value 0.94 | locus YDR162C, strain NBP2, stronger effect = lower value 0.991 | locus YDR195W, strain ref2 0.956 | locus YDR297W, strain sur2, stronger effect = lower value 1 | locus YDR318W, strain mcm21, stronger effect = lower value 0.99 | locus YDR334W, strain swr1, stronger effect = lower value 1 | locus YDR335W, strain msn5, stronger effect = lower value 1.02 | locus YDR388W, stronger effect = lower value 0.994 | locus YDR392W, strain spt3, stronger effect = lower value 0.977 | locus YDR502C, strain sam2, stronger effect = lower value 1 | locus YEL003W, strain gim4, stronger effect = lower value 0.997 | locus YEL037C, strain rad23, stronger effect = lower value 1.02 | locus YEL061C, strain CIN8 (second series), stronger effect = lower value 0.988 | locus YEL061C, strain CIN8, stronger effect = lower value 0.991 | locus YER002W, strain NOP16, stronger effect = lower value 0.986 | locus YER015W, strain faa2, stronger effect = lower value 1 | locus YER016W, strain bim1, stronger effect = lower value 1.02 | locus YER110C, stronger effect = lower value 0.969 | locus YER111C, strain swi4, stronger effect = lower value 1.01 | locus YER155C, strain BEM2 (second series), stronger effect = lower value 0.984 | locus YER155C, strain BEM2, stronger effect = lower value 1.02 | locus YER167W, strain BCK2, stronger effect = lower value 0.995 | locus YFR010W, strain ubp6, stronger effect = lower value 0.984 | locus YGL078C, strain dbp3, stronger effect = lower value 0.988 | locus YGL086W, strain mad1, stronger effect = lower value 0.994 | locus YGL167C, strain pmr1, stronger effect = lower value 1.01 | locus YGL173C, strain kem1, stronger effect = lower value 0.976 | locus YGL227W, strain vid30, stronger effect = lower value 0.998 | locus YGL240W, strain doc1, stronger effect = lower value 0.974 | locus YGL248W, strain PDE1, stronger effect = lower value 0.978 | locus YGL253W, strain hxk2, stronger effect = lower value 1.02 | locus YGR078C, strain PAC10, stronger effect = lower value 0.991 | locus YGR135W, strain pre9, stronger effect = lower value 0.983 | locus YGR229C, strain SMI1, stronger effect = lower value 1 | locus YGR252W, strain gcn5, stronger effect = lower value 0.945 | locus YHR013C, strain ard1, stronger effect = lower value 1.03 | locus YHR027C, strain rpn1, stronger effect = lower value 0.996 | locus YHR030C, strain SLT2, stronger effect = lower value 0.986 and 0.989 | locus YHR079C, strain IRE1 (second series), stronger effect = lower value 0.994 | locus YHR079C, strain IRE1, stronger effect = lower value 1.05 | locus YHR094C, strain hxt1, stronger effect = lower value 0.996 | locus YHR129C, strain ARP1, stronger effect = lower value 0.993 | locus YHR142W, strain chs7, stronger effect = lower value 1.03 | locus YHR200W, strain rpn10, stronger effect = lower value 0.989 | locus YIL066C, strain RNR3, stronger effect = lower value 0.982 | locus YIL073C, strain SPO22, stronger effect = lower value 0.935 | locus YIL125W, strain kgd1, stronger effect = lower value 0.995 | locus YIR030C, strain dcg1, stronger effect = lower value 0.98 | locus YJL092W, strain hpr5, stronger effect = lower value 1.01 | locus YJL095W, strain BCK1 (second series), stronger effect = lower value 1.01 | locus YJL095W, strain BCK1, stronger effect = lower value 1.02 and 1 | locus YJL115W, strain asf1, stronger effect = lower value 1.02 | locus YJL129C, strain trk1, stronger effect = lower value 1.04 | locus YJL134W, strain LCB3, stronger effect = lower value 0.985 | locus YJL154C, strain vps35, stronger effect = lower value 0.996 | locus YJL164C, strain tpk1, stronger effect = lower value 0.998 | locus YJL166W, strain qcr8, stronger effect = lower value 0.998 | locus YJL168C, strain set2, stronger effect = lower value 1 | locus YJL187C, strain SWE1 (second series), stronger effect = lower value 0.973 | locus YJR043C, strain POL32, stronger effect = lower value 1 | locus YJR066W, strain TOR1, stronger effect = lower value 0.968 | locus YJR075W, strain HOC1, stronger effect = lower value 0.99 and 1.01 | locus YKL009W, strain mrt4, stronger effect = lower value 0.999
